Among the data in the supplement of paper PMC11150407 are cell viability values, retold here.

The campaign covered roughly 2,100 compounds. About 180 (8.6%) showed an effect of 50% or more. The entries come from a sample that favours strong results as a whole.

For this assay, the system named is MOLM1 and UCSD/AML1 (averaged). The experiment in a line: cell viability relative to DMSO control (POC); higher = less growth inhibition. To be noted: 1 µM; 72 h. How it is done:
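Primary viability screen in the 3q26 EVI1-high AML cell lines MOLM1 and UCSD/AML1 (1.5e3 cells/well, 384-well), compounds at 1 uM for 72 h. ATP CellTiter-Glo read-out given as percent of viable cells over DMSO control (POC), averaged over duplicates. DMSO was the negative control and 5 uM etoposide the positive control. This mapping covers the MicroSource Spectrum and Selleck anticancer libraries (drug names).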
Consider `COc1cc2c(cc1OC)[C@H](C)NCC2`, for which the cell viability is 94.2%. The figure for `CNC(C)[C@H](O)c1ccccc1` (stereo partly specified) is 93.6%; for `O=C([O-])c1ccccc1-c1c2cc(Br)c(=O)cc-2oc2[c]([Hg+])c([O-])c(Br)cc12.[Na+].[Na+].[OH-]` it is 87.1%. Consider `C/C(=C\c1csc(C)n1)[C@@H]1C[C@@H]2O[C@@H]2CCC[C@H](C)[C@H](O)[C@@H](C)C(=O)C(C)(C)[C@@H](O)CC(=O)O1` [Epothilone A], for which the cell viability amounted to 18.5%. Regarding `CN[C@@H]1[C@@H](O)[C@@H](O[C@@H]2[C@@H](O)[C@H](O[C@H]3O[C@H]([C@@H](C)O)[C@@H](O)[C@H](O)[C@H]3N)[C@@H](N)C[C@H]2N)OC[C@]1(C)O`, the cell viability worked out at 92%. With `CC(=O)[O][Hg][c]1ccccc1`, the cell viability was found to be 1.17%.

As for `Nc1ncn[nH]1`, the cell viability is 109%.

Turning to `C[C@@H]1C[C@H](O)[C@@]2(O)[C@]13CC(=O)OC[C@@]2(C)[C@@](C)(O)C(=O)C3`, the cell viability stood at 92.3%.

In the case of `COc1cc2c(cc1OC)[C@@H]1C(=O)c3ccc4c(c3O[C@@H]1CO2)CC(C(C)C)O4` (stereo partly specified), the cell viability turned out to be 77.8%. Turning to `C/C(=C\c1csc(C)n1)[C@@H]1C[C@@H]2O[C@]2(C)CCC[C@H](C)[C@H](O)[C@@H](C)C(=O)C(C)(C)[C@@H](O)CC(=O)O1` [Epothilone B (EPO906)], the cell viability stood at 13.4%.

For `O=c1c2ccccc2[se]n1-c1ccccc1`, the cell viability stood at 97.5%.

Consider `CC(C)CCCC1(C)C=Cc2c(O)c3c(c(CCC(C)C)c2O1)OC12C(CC4CC1C(C)(C)OC2(CCC(C)C(=O)O)C4O)C3=O` (stereo unspecified), for which the cell viability was determined as 106%. Turning to `CNc1ccc(C(=O)CC(O)CCC(C)C2OC(=O)CC(O)CC(=O)CC(O)CC(O)CC(O)CC(O)CC3(O)CC(O)C(C(=O)OC)C(CC(O[C@@H]4O[C@H](C)[C@@H](O)[C@H](N)[C@@H]4O)/C=C/C=C/C=C/C=C/C=C/C=C/C=C/C2C)O3)cc1.COC(=O)C1C(O)CC2(O)CC(O)CC(O)CC(O)CC(O)CC(=O)CC(O)CC(=O)OC(C(C)CCC(O)CC(=O)c3ccc(N)cc3)C(C)/C=C/C=C/C=C/C=C/C=C/C=C/C=C/C(O[C@@H]3O[C@H](C)[C@@H](O)[C@H](N)[C@@H]3O)CC1O2` (stereo partly specified), the cell viability amounted to 93.4%. For `CC[C@@H](C)C(=O)O[C@H]1[C@H](O)[C@H]2[C@@H](CN3C[C@@H](C)CC[C@H]3[C@@]2(C)O)[C@@H]2C[C@]34O[C@]5(O)[C@@H](OC(=O)[C@@](C)(O)CC)CC[C@@]3(C)[C@@H]5[C@@H](OC(C)=O)[C@@H](OC(C)=O)[C@H]4[C@@]21O`, the cell viability came out at 89.1%. As for `CC1=CCCC2C1(C)CCC(C)C2(C)CC/C(C)=C/Cn1c[n+](C)c2c(N)ncnc21` (stereo unspecified) [AGELASINE (stereochemistry of diterpene unknown)], the cell viability was 109%. Turning to `C[N+]12CC[C@@]34c5ccccc5N5C(=O)C[C@@H]6OCC=C(C1)[C@H](C[C@@H]32)[C@@H]6[C@H]54` (stereo partly specified), the cell viability was 102%. For `CC1=CC(=O)c2c(O)cccc2C1=O`, the cell viability came to 74.6%. In the case of `C[C@@H]1CC[C@@]2(OC1)O[C@H]1[C@@H](O)[C@H]3[C@@H]4CC[C@H]5C[C@@H](O[C@@H]6O[C@H](CO)[C@H](O[C@@H]7O[C@H](CO)[C@@H](O)[C@H](O[C@@H]8OC[C@@H](O)[C@H](O)[C@H]8O)[C@H]7O[C@@H]7O[C@H](CO)[C@H](O)[C@H](O[C@@H]8O[C@H](CO)[C@@H](O)[C@H](O)[C@H]8O)[C@H]7O)[C@H](O)[C@H]6O)[C@H](O)C[C@]5(C)[C@H]4CC[C@]3(C)[C@H]1[C@@H]2C`, the cell viability amounted to 92.7%. Turning to `C[C@]12CC[C@H]3[C@@H](CCC4=CC(=O)CC[C@@]43C)[C@@H]1CC[C@@H]2O`, the cell viability was determined as 103%. With `O=C(NC(=O)c1c(F)cccc1F)Nc1cc(Cl)c(OC(F)(F)C(F)C(F)(F)F)cc1Cl` (stereo unspecified), the cell viability was 93.9%. In the case of `C[N+]1(C)CCc2cc3c(cc2[C@H]1[C@@H]1OC(=O)c2c1ccc1c2OCO1)OCO3`, the cell viability amounted to 104%.

Take `COc1cc([C@@H]2c3cc4c(cc3[C@H](OC(C)=O)[C@H]3COC(=O)[C@H]23)OCO4)cc(OC)c1OC`: the cell viability turned out to be 6.04%. Turning to `COc1cc(OC)c2c(c1)O[C@H](c1ccc(OC)c(OC)c1)[C@@H](O)C2`, the cell viability stood at 100%. As for `C[C@@H](CO)NC(=O)[C@@H]1C=C2c3cccc4[nH]cc(c34)C[C@H]2N(C)C1`, the cell viability was 102%. In the case of `COc1c2c(cc3c1OCO3)CCN(C)C2`, the cell viability amounted to 119%. For `Cc1ncc(CNC(=O)N(CCCl)N=O)c(N)n1`, the cell viability was found to be 111%. As for `COC(=O)C(c1ccccc1)C1CCCCN1` (stereo unspecified), the cell viability turned out to be 89.3%. With `CCCCCCCCCc1ccc(O)cc1` the figure was 105%; with `CC1=C(O)C(=O)C=C2C1=CC=C1[C@@]2(C)CC[C@@]2(C)[C@@H]3C[C@](C)(C(=O)O)CC[C@]3(C)CC[C@]12C`, 30.1%. As for `CCC(C)C(=O)OC1CC2(C)C(c3ccoc3)OC(=O)CC23OC2(C)OC34C(OC(=O)C(C)C)C3(O)C(OC(=O)C5(C)OC5C)C5(C)CC3(O)C(C)(C5CC(=O)OC)C14O2` (stereo unspecified), the cell viability is 91.2%. The figure for `N#C/C(=C\c1ccc(O)cc1)C(=O)O` [alpha-CYANO-4-HYDROXYCINNAMIC ACID] is 113%; for `CC(=O)O[C@H]1[C@H]2[C@@H](OC(=O)Cc3ccccc3)[C@@H](C)C[C@]2(OC(C)=O)C(=O)/C(C)=C/[C@@H]2[C@H](CC[C@@]13CO3)C2(C)C` it is 96.8%. With `CCN1C[C@]2(OC(=O)c3ccccc3NC(C)=O)CC[C@H](OC)[C@@]34[C@@H]2C[C@@H]([C@@H]13)[C@@]1(O)C[C@H](OC)[C@H]2C[C@@H]4[C@]1(O)[C@H]2OC`, the cell viability came to 96.8%. As to `C=C(C)[C@H]1Cc2c(ccc3c(=O)c4c(oc23)COc2cc(OC)c(OC)cc2-4)O1`, the cell viability was 106%.

On to `CC(C)=CCCC1(C)C=Cc2c(O)c3c(c(CC=C(C)C)c2O1)OC12C(CC4CC1C(C)(C)OC2(C/C=C(/C)C(=O)O)C4O)C3=O` (stereo unspecified), for which the cell viability was 94.1%. The figure for `CC(=O)O[C@@H]1C[C@@]2(C)[C@H](c3ccoc3)C[C@H]3O[C@]32[C@]2(C)C(=O)C(O)=C3C(C)(C)C(=O)C=C[C@]3(C)[C@@H]12` is 19.3%; for `O=C(O)CC[N+](=O)[O-]` [BOVINOCIDIN (3-nitropropionic acid)] it is 94.6%; for `C[C@H]1O[C@H](O[C@H]2[C@H](O)[C@@H](O)[C@@H](O)[C@H](O)[C@@H]2O)[C@@H](N)C[C@@H]1NC(=N)C(=O)O` it is 103%. Take `CC1(C)C(=O)[C@@H]2O[C@@H]2[C@@]2(C)C1C[C@@H](O)[C@]1(C)C2CC[C@@]2(C)[C@H](c3ccoc3)OC(=O)C3OC321` (stereo partly drawn) [1,2alpha-EPOXYDEACETOXYDIHYDROGEDUNIN]: the cell viability was 91.4%.

In the case of `CC(C)(O)[C@@H]1[C@H]2OC(=O)[C@@H]1[C@]1(O)C[C@H]3O[C@]34C(=O)O[C@H]2[C@]14C`, the cell viability is 87.8%. Turning to `OC[C@@H]1CCCN2CCCC[C@H]12`, the cell viability was 83%.
